Columns and labels:
Assay in all cases: DAPPL (digital affinity profiling via proximity ligation, sequencing); 10 mM Tris-HCl pH 7.5, 50 mM NaCl, 1 mM DTT, 4% glycerol, room temperature, 30 min; GST-TFs on glutathione beads, 16-mer random dsDNA library, 0.1% formaldehyde crosslink after washing; high values mean tight binding
FLI1 = molecular target: T1, FLI1 (Homo sapiens, UniProt Q01543 1-452); conditions: protein: recombinant; tags: N-terminal GST; dsDNA, one strand shown
T1 sequence: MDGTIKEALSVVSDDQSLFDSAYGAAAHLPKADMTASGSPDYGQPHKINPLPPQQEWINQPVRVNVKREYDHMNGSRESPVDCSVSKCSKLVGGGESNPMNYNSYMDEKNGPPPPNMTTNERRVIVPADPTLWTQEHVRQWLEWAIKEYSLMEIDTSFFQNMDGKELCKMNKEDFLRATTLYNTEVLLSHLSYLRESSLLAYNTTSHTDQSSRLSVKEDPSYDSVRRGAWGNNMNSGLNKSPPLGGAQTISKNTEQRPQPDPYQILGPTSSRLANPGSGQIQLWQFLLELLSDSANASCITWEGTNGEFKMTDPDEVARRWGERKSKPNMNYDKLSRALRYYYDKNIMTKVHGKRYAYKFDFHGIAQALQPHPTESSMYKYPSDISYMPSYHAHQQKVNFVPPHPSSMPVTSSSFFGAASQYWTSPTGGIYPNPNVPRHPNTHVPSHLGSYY
In short: (§1)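 In yeast, human transcription factors were expressed with a GST fusion, then pulled down on glutathione beads and given DNA barcodes. Pooled with a tag-only sample, they were exposed to 200 nmole of a 16-mer random double-stranded DNA library (Tris/NaCl/DTT/glycerol buffer, room temperature, 30 min), washed, crosslinked with 0.1% formaldehyde, proximity-ligated using BsaI/T4 ligase for 1 h at 37 °C, PCR-amplified and read on an Illumina NextSeq500. Each hexamer's frequency of reads for a factor, divided by the matching frequency for the tag-only sample, gives the binding signal.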

ELK1 = molecular target: T2, ELK1 (Homo sapiens, UniProt P19419 1-428); conditions: protein: recombinant; tags: N-terminal GST; dsDNA, one strand shown
T2 sequence: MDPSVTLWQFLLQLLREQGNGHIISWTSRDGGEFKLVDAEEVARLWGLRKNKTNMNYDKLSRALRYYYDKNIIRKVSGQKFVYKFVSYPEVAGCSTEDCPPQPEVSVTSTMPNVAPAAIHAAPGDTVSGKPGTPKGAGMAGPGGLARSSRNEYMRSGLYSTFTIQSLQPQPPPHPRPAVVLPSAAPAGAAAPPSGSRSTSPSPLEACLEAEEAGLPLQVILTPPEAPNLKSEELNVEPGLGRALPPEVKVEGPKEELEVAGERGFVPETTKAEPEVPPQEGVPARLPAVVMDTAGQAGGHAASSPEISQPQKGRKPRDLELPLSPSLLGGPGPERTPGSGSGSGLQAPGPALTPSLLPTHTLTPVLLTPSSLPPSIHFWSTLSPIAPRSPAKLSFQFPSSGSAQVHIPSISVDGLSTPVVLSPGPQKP
In short: as §1

GABPA = molecular target: T3, GABPA (Homo sapiens, UniProt Q06546 1-454); conditions: protein: recombinant; tags: N-terminal GST; dsDNA, one strand shown
T3 sequence: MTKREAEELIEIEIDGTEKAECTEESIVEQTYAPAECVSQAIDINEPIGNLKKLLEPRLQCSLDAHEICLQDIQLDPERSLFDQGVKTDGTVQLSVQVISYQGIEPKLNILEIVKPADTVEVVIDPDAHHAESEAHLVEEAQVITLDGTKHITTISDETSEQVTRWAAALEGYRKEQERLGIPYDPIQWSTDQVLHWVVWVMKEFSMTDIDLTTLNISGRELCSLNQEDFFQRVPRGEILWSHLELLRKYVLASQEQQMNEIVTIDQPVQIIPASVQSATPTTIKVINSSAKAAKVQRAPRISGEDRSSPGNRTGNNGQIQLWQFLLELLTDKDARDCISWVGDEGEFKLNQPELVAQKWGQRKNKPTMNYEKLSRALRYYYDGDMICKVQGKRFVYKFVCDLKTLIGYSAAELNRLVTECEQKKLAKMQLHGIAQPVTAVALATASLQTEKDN
In short: as §1

ERG = molecular target: T4, ERG (Homo sapiens, UniProt P11308 1-479); conditions: protein: recombinant; tags: N-terminal GST; dsDNA, one strand shown
T4 sequence: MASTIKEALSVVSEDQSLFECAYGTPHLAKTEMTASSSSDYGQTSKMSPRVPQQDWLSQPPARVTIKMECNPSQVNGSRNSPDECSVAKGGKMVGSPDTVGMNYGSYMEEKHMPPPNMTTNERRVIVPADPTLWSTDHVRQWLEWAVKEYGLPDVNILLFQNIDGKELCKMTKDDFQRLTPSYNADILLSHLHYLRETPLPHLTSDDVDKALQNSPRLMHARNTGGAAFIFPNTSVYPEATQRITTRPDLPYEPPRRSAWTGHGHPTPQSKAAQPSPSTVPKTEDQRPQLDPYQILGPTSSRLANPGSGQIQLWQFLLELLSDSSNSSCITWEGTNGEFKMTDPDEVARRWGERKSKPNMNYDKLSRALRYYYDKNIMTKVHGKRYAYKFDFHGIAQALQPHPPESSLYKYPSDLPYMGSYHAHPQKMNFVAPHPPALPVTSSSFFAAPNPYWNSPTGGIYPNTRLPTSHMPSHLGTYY
In short: as §1

ELF1 = ELF1 (Homo sapiens, UniProt P32519 1-619); conditions: protein: recombinant; tags: N-terminal GST; dsDNA, one strand shown
In short: as §1

EHF = molecular target: T5, EHF (Homo sapiens, UniProt Q9NZC4 1-300); conditions: protein: recombinant; tags: N-terminal GST; dsDNA, one strand shown
T5 sequence: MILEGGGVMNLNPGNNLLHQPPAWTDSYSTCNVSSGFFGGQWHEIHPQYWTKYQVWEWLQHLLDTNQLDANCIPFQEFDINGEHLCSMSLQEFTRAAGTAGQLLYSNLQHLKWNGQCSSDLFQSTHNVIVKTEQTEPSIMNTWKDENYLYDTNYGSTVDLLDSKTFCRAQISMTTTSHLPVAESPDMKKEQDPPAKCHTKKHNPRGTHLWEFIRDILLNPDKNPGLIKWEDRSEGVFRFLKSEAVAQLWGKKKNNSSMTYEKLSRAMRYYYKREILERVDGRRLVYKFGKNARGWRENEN
In short: as §1

SPI1 = SPI1 (Homo sapiens, UniProt P17947 1-270); conditions: protein: recombinant; tags: N-terminal GST; dsDNA, one strand shown
In short: as §1

SPIB = SPIB (Homo sapiens, UniProt Q01892 1-262); conditions: protein: recombinant; tags: N-terminal GST; dsDNA, one strand shown
In short: as §1

ELK3 = molecular target: T6, ELK3 (Homo sapiens, UniProt P41970 1-407); conditions: protein: recombinant; tags: N-terminal GST; dsDNA, one strand shown
T6 sequence: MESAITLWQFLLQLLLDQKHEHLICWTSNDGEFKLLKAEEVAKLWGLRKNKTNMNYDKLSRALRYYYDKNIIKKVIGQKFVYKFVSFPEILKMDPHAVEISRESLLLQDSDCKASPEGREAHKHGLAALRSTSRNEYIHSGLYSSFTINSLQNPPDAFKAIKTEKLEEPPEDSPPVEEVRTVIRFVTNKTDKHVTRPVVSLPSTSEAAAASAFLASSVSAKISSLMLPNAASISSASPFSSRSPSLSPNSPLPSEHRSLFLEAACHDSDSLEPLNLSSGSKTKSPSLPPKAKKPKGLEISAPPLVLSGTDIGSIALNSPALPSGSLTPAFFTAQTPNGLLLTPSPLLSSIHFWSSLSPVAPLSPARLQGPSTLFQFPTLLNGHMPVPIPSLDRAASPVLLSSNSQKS
In short: as §1

FEV = molecular target: T7, FEV (Homo sapiens, UniProt Q99581 1-238); conditions: protein: recombinant; tags: N-terminal GST; dsDNA, one strand shown
T7 sequence: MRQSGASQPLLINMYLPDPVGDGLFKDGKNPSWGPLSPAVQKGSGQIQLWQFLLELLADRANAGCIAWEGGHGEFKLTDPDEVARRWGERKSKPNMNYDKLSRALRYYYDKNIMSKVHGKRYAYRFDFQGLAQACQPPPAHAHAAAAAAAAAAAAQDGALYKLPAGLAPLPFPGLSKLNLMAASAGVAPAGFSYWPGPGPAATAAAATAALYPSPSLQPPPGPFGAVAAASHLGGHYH
In short: as §1

ETV5 = ETV5 (Homo sapiens, UniProt P41161 1-510); conditions: protein: recombinant; tags: N-terminal GST; dsDNA, one strand shown
In short: as §1

HSF1 = HSF1 (Homo sapiens, UniProt Q00613 1-529); conditions: protein: recombinant; tags: N-terminal GST; chain copies: 3; dsDNA, one strand shown
In short: as §1

SPIC = molecular target: T8, SPIC (Homo sapiens, UniProt Q8N5J4 1-248); conditions: protein: recombinant; tags: N-terminal GST; dsDNA, one strand shown
T8 sequence: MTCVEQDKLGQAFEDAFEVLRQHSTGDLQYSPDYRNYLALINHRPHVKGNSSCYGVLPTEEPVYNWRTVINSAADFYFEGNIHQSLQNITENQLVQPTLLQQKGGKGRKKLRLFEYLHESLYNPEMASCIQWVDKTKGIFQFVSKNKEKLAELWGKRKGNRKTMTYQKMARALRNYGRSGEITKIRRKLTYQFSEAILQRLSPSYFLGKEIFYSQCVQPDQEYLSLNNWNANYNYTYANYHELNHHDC
In short: as §1

ELF4 = ELF4 (Homo sapiens, UniProt Q99607 1-663); conditions: protein: recombinant; tags: N-terminal GST; dsDNA, one strand shown
In short: as §1

ELK4 = molecular target: T9, ELK4 (Homo sapiens, UniProt P28324-2 1-405); conditions: protein: recombinant; tags: N-terminal GST; dsDNA, one strand shown
T9 sequence: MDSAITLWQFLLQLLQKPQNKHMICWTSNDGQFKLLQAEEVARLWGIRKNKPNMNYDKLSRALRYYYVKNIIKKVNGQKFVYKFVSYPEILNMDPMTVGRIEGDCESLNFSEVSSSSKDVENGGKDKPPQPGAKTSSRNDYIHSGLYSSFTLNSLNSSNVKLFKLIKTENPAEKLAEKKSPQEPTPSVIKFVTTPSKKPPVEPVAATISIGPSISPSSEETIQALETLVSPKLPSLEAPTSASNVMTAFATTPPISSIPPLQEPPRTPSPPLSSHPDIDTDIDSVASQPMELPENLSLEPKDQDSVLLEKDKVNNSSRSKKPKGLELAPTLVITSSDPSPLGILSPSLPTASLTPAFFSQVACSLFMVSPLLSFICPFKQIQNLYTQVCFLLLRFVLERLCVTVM
In short: as §1

ETV2 = molecular target: T10, ETV2 (Homo sapiens, UniProt O00321 1-342); conditions: protein: recombinant; tags: N-terminal GST; dsDNA, one strand shown
T10 sequence: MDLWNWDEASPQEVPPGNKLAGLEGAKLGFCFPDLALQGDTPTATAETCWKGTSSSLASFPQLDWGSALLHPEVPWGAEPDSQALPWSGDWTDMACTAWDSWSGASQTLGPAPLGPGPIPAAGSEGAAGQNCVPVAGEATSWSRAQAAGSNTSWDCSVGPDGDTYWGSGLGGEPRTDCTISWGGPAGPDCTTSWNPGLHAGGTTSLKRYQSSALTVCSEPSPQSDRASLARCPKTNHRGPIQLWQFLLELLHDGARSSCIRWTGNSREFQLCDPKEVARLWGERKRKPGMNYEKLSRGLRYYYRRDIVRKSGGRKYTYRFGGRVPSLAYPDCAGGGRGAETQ
In short: as §1

ELF3 = molecular target: T11, ELF3 (Homo sapiens, UniProt P78545 1-371); conditions: protein: recombinant; tags: N-terminal GST; dsDNA, one strand shown
T11 sequence: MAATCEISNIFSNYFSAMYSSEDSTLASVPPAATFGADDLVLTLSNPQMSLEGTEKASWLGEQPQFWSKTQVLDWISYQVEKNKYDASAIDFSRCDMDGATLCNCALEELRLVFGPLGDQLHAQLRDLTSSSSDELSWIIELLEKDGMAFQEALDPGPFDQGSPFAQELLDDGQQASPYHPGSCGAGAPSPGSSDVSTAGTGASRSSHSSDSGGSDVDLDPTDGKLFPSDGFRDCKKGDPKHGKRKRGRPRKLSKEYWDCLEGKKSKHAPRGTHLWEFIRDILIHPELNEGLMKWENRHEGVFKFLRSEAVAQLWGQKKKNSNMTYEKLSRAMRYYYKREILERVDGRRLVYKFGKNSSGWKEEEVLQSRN
In short: as §1

CRX = CRX (Homo sapiens, UniProt O43186 1-299); conditions: protein: recombinant; tags: N-terminal GST; dsDNA, one strand shown
In short: as §1

ETV1 = ETV1 (Homo sapiens, UniProt P50549 1-477); conditions: protein: recombinant; tags: N-terminal GST; dsDNA, one strand shown
In short: as §1

Sequence of ETV5 (P41161 whole entry): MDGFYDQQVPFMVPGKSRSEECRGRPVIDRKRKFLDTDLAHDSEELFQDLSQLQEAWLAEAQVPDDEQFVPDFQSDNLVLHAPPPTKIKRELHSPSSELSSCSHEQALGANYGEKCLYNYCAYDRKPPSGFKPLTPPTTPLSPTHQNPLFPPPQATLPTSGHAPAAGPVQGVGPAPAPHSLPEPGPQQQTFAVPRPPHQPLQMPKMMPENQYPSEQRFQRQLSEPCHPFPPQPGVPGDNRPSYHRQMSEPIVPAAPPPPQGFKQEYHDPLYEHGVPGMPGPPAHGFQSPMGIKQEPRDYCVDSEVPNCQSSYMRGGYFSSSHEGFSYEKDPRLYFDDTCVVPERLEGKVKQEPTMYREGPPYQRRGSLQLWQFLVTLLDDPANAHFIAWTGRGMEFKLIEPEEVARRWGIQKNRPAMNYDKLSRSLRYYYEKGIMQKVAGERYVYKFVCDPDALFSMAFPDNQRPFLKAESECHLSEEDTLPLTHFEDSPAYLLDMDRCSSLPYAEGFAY
Sequence of SPIB (Q01892 whole entry): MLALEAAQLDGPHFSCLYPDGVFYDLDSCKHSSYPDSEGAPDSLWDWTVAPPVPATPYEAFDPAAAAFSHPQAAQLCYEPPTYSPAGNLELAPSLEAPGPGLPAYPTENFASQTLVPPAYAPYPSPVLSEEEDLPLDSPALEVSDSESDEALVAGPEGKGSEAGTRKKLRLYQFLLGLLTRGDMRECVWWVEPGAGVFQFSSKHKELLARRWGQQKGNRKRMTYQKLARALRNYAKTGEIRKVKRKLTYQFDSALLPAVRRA
Sequence of ELF4 (Q99607 whole entry): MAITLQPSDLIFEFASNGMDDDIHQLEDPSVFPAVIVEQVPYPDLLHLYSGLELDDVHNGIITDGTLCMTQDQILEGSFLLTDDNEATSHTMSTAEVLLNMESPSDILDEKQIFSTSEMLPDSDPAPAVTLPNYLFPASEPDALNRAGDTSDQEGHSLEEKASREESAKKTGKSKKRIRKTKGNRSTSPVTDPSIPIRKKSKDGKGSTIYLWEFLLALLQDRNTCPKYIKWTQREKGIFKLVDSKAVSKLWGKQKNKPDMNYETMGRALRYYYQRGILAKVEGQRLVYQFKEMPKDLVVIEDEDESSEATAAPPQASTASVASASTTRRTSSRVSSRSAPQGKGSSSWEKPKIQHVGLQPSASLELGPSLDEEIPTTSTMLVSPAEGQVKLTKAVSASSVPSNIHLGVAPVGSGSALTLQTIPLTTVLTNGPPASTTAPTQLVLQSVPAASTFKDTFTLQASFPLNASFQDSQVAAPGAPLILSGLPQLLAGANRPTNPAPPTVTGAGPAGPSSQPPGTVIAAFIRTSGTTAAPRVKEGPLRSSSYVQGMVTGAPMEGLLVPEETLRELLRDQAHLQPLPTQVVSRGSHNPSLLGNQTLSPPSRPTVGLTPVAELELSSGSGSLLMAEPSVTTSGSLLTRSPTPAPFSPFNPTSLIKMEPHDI
Sequence of HSF1 (Q00613 whole entry): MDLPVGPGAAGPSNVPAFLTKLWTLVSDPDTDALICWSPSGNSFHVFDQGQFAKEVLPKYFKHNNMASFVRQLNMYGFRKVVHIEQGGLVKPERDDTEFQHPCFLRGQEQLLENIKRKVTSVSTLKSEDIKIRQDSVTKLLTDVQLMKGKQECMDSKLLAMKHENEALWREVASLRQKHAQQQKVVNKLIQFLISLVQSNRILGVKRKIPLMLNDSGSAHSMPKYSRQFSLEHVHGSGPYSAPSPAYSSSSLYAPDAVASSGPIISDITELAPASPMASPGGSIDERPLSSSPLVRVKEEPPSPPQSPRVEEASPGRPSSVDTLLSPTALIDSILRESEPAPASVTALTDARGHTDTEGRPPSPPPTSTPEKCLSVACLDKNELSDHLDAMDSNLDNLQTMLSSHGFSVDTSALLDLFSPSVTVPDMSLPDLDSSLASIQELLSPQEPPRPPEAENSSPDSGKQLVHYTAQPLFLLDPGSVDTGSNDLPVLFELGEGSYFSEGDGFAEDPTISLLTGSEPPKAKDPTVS
Sequence of ETV1 (P50549 whole entry): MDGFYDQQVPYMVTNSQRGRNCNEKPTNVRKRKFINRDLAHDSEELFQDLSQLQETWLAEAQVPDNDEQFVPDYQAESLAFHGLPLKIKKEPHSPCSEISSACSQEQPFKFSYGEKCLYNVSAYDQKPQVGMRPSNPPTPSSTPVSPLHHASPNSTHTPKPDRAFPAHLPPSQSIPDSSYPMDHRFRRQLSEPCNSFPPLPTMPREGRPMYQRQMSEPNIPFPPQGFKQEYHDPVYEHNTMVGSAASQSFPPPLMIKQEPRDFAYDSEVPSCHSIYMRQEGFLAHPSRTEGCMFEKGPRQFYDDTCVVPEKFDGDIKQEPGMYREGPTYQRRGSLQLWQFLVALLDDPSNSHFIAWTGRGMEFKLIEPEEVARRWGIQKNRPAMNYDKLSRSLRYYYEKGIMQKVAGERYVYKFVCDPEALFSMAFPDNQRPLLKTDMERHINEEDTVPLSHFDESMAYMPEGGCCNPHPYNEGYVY
Sequence of CRX (O43186 whole entry): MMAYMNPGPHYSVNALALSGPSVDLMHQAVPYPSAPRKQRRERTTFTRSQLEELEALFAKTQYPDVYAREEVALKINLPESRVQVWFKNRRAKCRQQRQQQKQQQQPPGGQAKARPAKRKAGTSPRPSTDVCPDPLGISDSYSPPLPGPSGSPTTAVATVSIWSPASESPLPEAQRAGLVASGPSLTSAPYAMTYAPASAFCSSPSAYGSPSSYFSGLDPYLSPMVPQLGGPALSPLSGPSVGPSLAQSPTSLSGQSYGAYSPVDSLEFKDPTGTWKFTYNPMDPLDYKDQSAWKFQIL
Sequence of ELF1 (P32519 whole entry): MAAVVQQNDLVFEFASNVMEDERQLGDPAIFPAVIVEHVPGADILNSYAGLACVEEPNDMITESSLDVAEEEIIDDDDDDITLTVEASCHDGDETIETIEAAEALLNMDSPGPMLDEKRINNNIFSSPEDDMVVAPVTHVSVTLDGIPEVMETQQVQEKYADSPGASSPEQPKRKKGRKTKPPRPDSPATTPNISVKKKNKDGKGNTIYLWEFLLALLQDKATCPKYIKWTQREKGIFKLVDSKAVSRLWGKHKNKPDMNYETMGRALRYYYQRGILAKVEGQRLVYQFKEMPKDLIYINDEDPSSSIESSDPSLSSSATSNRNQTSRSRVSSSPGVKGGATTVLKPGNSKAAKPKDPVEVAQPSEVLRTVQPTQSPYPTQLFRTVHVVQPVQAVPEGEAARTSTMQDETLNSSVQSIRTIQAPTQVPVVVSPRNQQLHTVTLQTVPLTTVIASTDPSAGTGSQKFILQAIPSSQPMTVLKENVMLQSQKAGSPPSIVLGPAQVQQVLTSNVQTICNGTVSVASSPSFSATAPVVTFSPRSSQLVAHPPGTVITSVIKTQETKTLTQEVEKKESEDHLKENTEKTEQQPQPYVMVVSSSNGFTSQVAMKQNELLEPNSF

In the case of GCTCTC, the binding signal (FLI1) is reported as 1.43 fold enrichment (6-mer frequency, TF over GST control), the binding signal (ELK1) is reported as 1.5 fold enrichment (6-mer frequency, TF over GST control) and the binding signal (GABPA) is reported as 1.53 fold enrichment (6-mer frequency, TF over GST control). For the same sequence, the binding signal (ERG) was 1.42 fold enrichment (6-mer frequency, TF over GST control), the binding signal (ELF1) was 1.47 fold enrichment (6-mer frequency, TF over GST control) and the binding signal (EHF) was 1.34 fold enrichment (6-mer frequency, TF over GST control). The binding signal (SPI1) was 1.35 fold enrichment (6-mer frequency, TF over GST control), the binding signal (SPIB) was 1.29 fold enrichment (6-mer frequency, TF over GST control) and the binding signal (ELK3) was 1.46 fold enrichment (6-mer frequency, TF over GST control). For the same sequence, the binding signal (FEV) was 1.47 fold enrichment (6-mer frequency, TF over GST control), the binding signal (ETV5) was 1.28 fold enrichment (6-mer frequency, TF over GST control) and the binding signal (HSF1) was 1.42 fold enrichment (6-mer frequency, TF over GST control). For the same sequence, the binding signal (SPIC) was 1.33 fold enrichment (6-mer frequency, TF over GST control), the binding signal (ELF4) was 1.45 fold enrichment (6-mer frequency, TF over GST control) and the binding signal (ELK4) was 1.56 fold enrichment (6-mer frequency, TF over GST control). For the same sequence, the binding signal (ETV2) was 1.61 fold enrichment (6-mer frequency, TF over GST control), the binding signal (ELF3) was 1.35 fold enrichment (6-mer frequency, TF over GST control) and the binding signal (CRX) was 1.24 fold enrichment (6-mer frequency, TF over GST control). For the same sequence, the binding signal (ETV1) was 1.57 fold enrichment (6-mer frequency, TF over GST control).

From publication PMC7862700, “An all-to-all approach to the identification of sequence-specific readers for epigenetic DNA modifications on cytosine”
